Assay outcomes: PubChem BioAssay, National Center for Advancing Translational Sciences (NCATS)
Sampled rows, rich in hits. Any-hit rate of the full collection: about 6.2%.
Lassa entry inh = qHTS for Inhibitors of binding or entry into cells for Lassa Virus | Lassa virus pseudotype entry inhibition, cell reporter | Potency, µM (highest dose often 37.9 µM), inactives show top-dose activity change, negative = inhibition, actives largely listed as inhibitors | 1.2% of 300,000 active; calls by dose curve; tested in HEK293 cells; further: potency means the concentration at half of the fitted maximal effect; nearly all actives have a fitted effect of over 50% in size
Marburg entry inh = qHTS for inhibitors of binding or entry into cells for Marburg Virus; Marburg virus pseudotyped entry inhibition, cell reporter; Potency, µM (doses to about 37.8 µM), inactives show at the highest dose activity change, negative = inhibition, usual class: inhibitors; 1.8% of 300,000 active; AID 540276, 2011; calls by dose curve; tested in HEK293 cells; further: potency means the concentration at half of the fitted maximal effect
HCMV inh = qHTS Assay for inhibitors of the human cytomegalovirus (HCMV) | activity change, negative = inhibition, % at 57.5 µM | HFF cells, HCMV-luciferase reporter, 72 h; hits give low values | 4.5% of 410,000 active; in the data active means activity change below about -60%; inconclusive means no clear call, values can overlap the other calls; inactive means above about -39%
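Inhibition of viral replication was scored as loss of reporter luminescence in HFFs infected with HCMV-luciferase (MOI 1 PFU/cell) for 72 h; compounds tested at 2 doses, normalized to buffer and Salinomycin controls.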
FMDV antiviral = High Throughput Screening for Foot and Mouth Disease Virus Antivirals; FMDV antiviral cell-based qHTS; Potency, µM (highest dose often 57.9 µM), for the others: at the highest dose activity change, negative = inhibition, most hits filed as inhibitors; 1.2% of 410,000 active; AID 1159524, 2015; calls by dose curve; tested in HEK293T cells; further: read-out not given here; potency means the concentration at half of the fitted maximal effect; nearly all actives have a fitted effect of over 45% in size
Active calls of the source: *; ? = inconclusive; · = no result shown; ! = not confirmed by another sample; [ ] = remark or other dose. On the % scale 0 is the no-effect control and ±100 the full control effect.

SMILES	Lassa entry inh	Marburg entry inh	HCMV inh	FMDV antiviral
CCC(C(=O)Nc1nc(C)c(C(=O)OC)s1)c1ccccc1 (stereo not given)	21.4%[46.1 µM]	-10.6%[46.1 µM]	4.4	-18.6%
CCN(CC)C(=O)c1ccc(NC(=O)c2ccc(N3CCCC3=O)cc2)cc1	·	·	9.2	-2.9%
CCOC(=O)C1CNc2cc(S(=O)(=O)CC)ccc2O1 (stereo not given)	5.1%	2.0%[46.1 µM]	-10.7	-0.6%
O=C(Nc1ccc2cn[nH]c2c1)c1ccccc1F	?	?	91.6	8.8%
O=C(Nc1ccccc1)c1nc[nH]c1C(=O)NCc1ccccc1	·	·	-0.5	-15.3%
COC(=O)c1cc(C(=O)OC)n(Cc2ccc(F)cc2)n1	3.8%	14.1%	-15.4	·
CCN(CC)S(=O)(=O)c1cccc(C(=O)Nc2ccc(C#N)cc2)c1	?	-22.6%	?	25.1µM*
CC1(C(=O)Nc2cccc3ccccc23)CCN1C(=O)Cc1ccccc1Cl (stereo not given)	·	·	-11.9	-20.8%
O=S(=O)(c1ccc(-c2csc(=Nc3ccc(F)cc3)n2CCCCCCO)cc1)N1CCCC1	?	?	-101.0*	25.1µM*
C=CCNC(=O)c1oc2ccc(S(=O)(=O)N(CC)CC)cc2c1C	?	11.6%	-22.8	-23.2%
Cc1ccc2c(CN(Cc3ccccc3)Cc3ccccc3)cc(=O)oc2c1	·	?	-0.2	-24.0%
O=C1c2cccc3c([N+](=O)[O-])ccc(c23)C(=O)N1c1ccccn1	?	10µM*	-103.0*	?
CC(C)(C)c1ccc(C(=O)Nc2ccc3nc(SCC(=O)N4CCCC4)sc3c2)cc1	?	?	-96.7*	10µM*
CC(C)NC(=O)c1ccc(-n2c(-c3ccccc3)cc3c2CCCCC3)cc1	17.0%[46.1 µM]	·	?	11.7%
CCN1CCc2c(sc(NC(=O)c3ccc4ccccc4c3)c2C(N)=O)C1	·	·	-18.5	·
CCN(c1ccc(OC)cc1)S(=O)(=O)c1ccc(-c2cc(C)no2)s1	·	·	-75.7*	-20.9%
CCOC(=O)Cc1cc(=O)n2[nH]c(C)c(-c3ccc(OC)cc3)c2n1	13.9%	14.3%	-1.3	-24.5%
O=C(Nc1cccc(S(=O)(=O)N2CCCCC2)c1)c1cnccn1	?	6.4%[46.1 µM]	-3.7	?
COc1ccc(-c2cn[nH]c2-c2ccc(OCc3ccccc3F)cc2O)cc1OC	·	·	-61.0*	?
CCOC(=O)CSc1nc2c(sc3ccccc32)c(=O)n1CCO	-1.5%[46.1 µM]	·	-2.2	-24.0%
CN1CCc2cc(O)c(O)cc2C(c2ccccc2)C1 (stereo not given)	?	12.6µM*!	-25.4	-15.9%
CCC/C(C)=N/NC(=O)c1ccccc1O	20.0%	8.3%	12.0	3.2%
CCN(CC)S(=O)(=O)c1cc(OC)ccc1N=Nc1ccc(O)c2ncccc12	·	·	-97.0*	-19.7%
N#Cc1ccc(Cl)cc1NC(=O)CNCc1cccs1	14.1%	-1.2%	8.3	31.1%
CCN(c1ccc(C)cc1C)S(=O)(=O)c1nnc(NC(=O)C(C)C)s1	·	·	-72.9*	-26.9%
SMILES	Lassa entry inh	Marburg entry inh	HCMV inh	FMDV antiviral
CC(C)(C)C(=O)Nc1ccc(-c2nc3ccccc3s2)cc1	?	?	-103.1*	4.47µM*
Nc1c(S(=O)(=O)O)cc(Nc2ccc(Nc3nc(Cl)nc(Nc4ccc(S(=O)(=O)O)cc4)n3)c(S(=O)(=O)O)c2)c2c1C(=O)c1ccccc1C2=O	?	14.1µM*	·	·
O=C(NNC(=S)Nc1ccc(Cl)c(Cl)c1)c1ccccn1	·	·	-82.3*	12.4%
CCN(CC)Cc1c(NC(=O)c2ccc(OC)cc2)sc2c1CCCC2	?	·	-89.6*	28.8%
Cc1cccc(NC(=O)c2nc[nH]c2C(=O)NCc2ccccc2)c1	·	·	-60.5*	-11.6%
O=C(c1ccc2c3c(cccc13)CC2)C1CCCN(Cc2ccncc2)C1 (stereo not given)	·	·	-68.7*	?
CN(C)c1ccc(C=c2c3ccccc3n3c2cc(-c2ccccc2)[n+]3C)cc1	2.82µM*	2.82µM*	-99.0*	15.8µM*
COCCn1c(C)cc(C(=O)COC(=O)c2cccnc2SC)c1C	?	?	53.1	-64.1%
CC(C)=CCC/C(C)=C/CNC(=O)C[C@H]1C[C@H](C(=O)N2CCOCC2)[C@@]2(C)c3[nH]c4ccc(Cl)cc4c3CCN2C1=O	·	-0.2%	-86.0*	?
COc1cccc(CC2(CO)CCCN(Cc3c(C)cc(C)cc3-n3cccn3)C2)c1 (stereo not given)	·	·	-68.8*	-10.5%
CCn1c(O)c(N=NC(=O)CNC(=O)c2ccco2)c2ccccc21	·	·	-61.8*	-17.6%
CC(C)(C)c1ccc(S(=O)(=O)/C=C/C#N)cc1	3.66µM*	2.51µM*	·	·
Cc1ccc2nc(-c3ccc(NC(=O)COc4ccccc4)cc3)sc2c1	10.0%[46.1 µM]	·	39.6	31.1%
O=C(/C=C\c1ccco1)Nc1cc([N+](=O)[O-])ccc1F	?	?	-87.2*	-5.6%
O=C(C=Cc1ccccc1)c1cccs1	19.4%	?	-38.1	?
N=C(N)SCCN	22.1%	35.5µM*!	21.3	-2.5%
O=[N+]([O-])c1ccc(Cl)c(/C=N/Nc2nc(N3CCOCC3)nc(N3CCOCC3)n2)c1	-12.7%	0.0517µM*	19.0	8.2%
Cc1ccc(-c2onc(C)c2C)cc1S(=O)(=O)N1CCc2ccccc21	-10.5%[46.1 µM]	·	?	?
COc1ccc(/C(C)=N/NC(=O)CNC(=O)/C=C\c2ccccc2)c(OC)c1	·	·	-85.9*	-2.5%
CC(=O)N(C)c1ccc(OCC(O)CN(Cc2ccco2)S(=O)(=O)c2ccc(C)cc2)cc1 (stereo not given)	-15.9%	0.0%	-30.1	?
CC(=O)Nc1ccc(NC(=O)c2cc(=O)c3ccccc3o2)cc1	-3.3%[46.1 µM]	4.8%[46.1 µM]	-84.6*!	-1.5%
COCCNC(=O)c1ccc(N2CC3CC(C2)c2cccc(=O)n2C3)c(NC(=O)c2ccccc2Cl)c1 (stereo not given)	·	·	-22.1	-0.5%
O=C(Nc1ccc(Cl)cc1)Nc1ccc(N2CCC(C(F)(F)F)CC2)nc1	8.7%	7.3%[46.1 µM]	0.8	2.3%
N#C/C(=C\c1cccnc1)C(=O)Nc1cccc2ccccc12	11.6%	?	135.4	25.1µM*
COc1ccc(N(Cc2ccccc2)S(=O)(=O)c2cccc(C(=O)Nc3ccccn3)c2)cc1	12.6µM*	?	?	4.1%
Cc1ccc(-n2ncc3c(N4CCCCCC4)ncnc32)cc1C	22.0%[46.1 µM]	·	-97.7*	56.2µM*
CC(=O)c1ccc(NC(=O)c2cn(-c3ccccc3)nc2-c2ccncc2)cc1	?	?	4.0	-7.2%
O=S(=O)(c1ccccc1)N1CCN(c2cc(-c3ccccc3)nc3ncnn23)CC1	14.6µM*	?	-90.9*	?
